HT1080-NT tox: kills 2HG-producing HT-1080-NT fibrosarcoma cells; Potency, µM (titrated, usually from 46.1 µM), actives largely listed as cytotoxic; HT-1080-NT fibrosarcoma viability, CellTiter-Glo ATP luminescence, 48 h; actives 1.6% (n = 360,000);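 note: NT is the 2HG producing partner of a matched IDH1 knockdown line; nearly all actives have a fitted effect of over 55% in size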
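Read-out is CellTiter-Glo luminescence after 10 minutes at room temperature, following 48 hours' compound treatment of HT-1080-NT cells (750 cells/well, RPMI, 5% FBS, 37 degrees C).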
KB-V1 MDR tox: kills drug-selected multidrug resistant KB-V1 cells. actives 3.4% (n = 400,000). KB-V1 MDR cells viability, CellTiter-Glo, 72 h. Potency, µM (titrated, usually from 46.1 µM), usual class: cytotoxic. AID 1347076; note: nearly all actives have a fitted effect of over 60% in size
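Cytotoxicity via CellTiter-Glo luminescence after 72 h compound exposure at 37 degrees C. Cells: drug-selected KB-V1 line, DMEM phenol-red free plus 10% FBS. Compounds tested at multiple concentrations; normalized data fitted to concentration-effect curves.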
KB-3-1 tox: kills parental KB-3-1 adenocarcinoma cells. KB-3-1 viability, CellTiter-Glo ATP luminescence, 72 h. Potency, µM (highest dose often 46.1 µM), most hits filed as cytotoxic. actives 1.4% (n = 400,000). AID 1347075; note: nearly all actives have a fitted effect of over 60% in size
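Luminescent ATP read-out (CellTiter-Glo) measures survival of drug-naive KB-3-1 cells after 72 h compound exposure at 37 °C. Titration series was screened from lowest to highest concentration, with DMSO vehicle plates as background controls.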
HT1080 IDH1KD tx: toxicity to HT-1080 IDH1 knockdown cells (counter line) | HT-1080 IDH1 knockdown viability, ATP luminescence, 48 h | Potency, µM (doses to about 46.1 µM), actives largely listed as cytotoxic | actives 2% (n = 360,000) | AID 686971
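CellTiter-Glo luminescence after 48 h compound exposure at 37 degrees C of IDH1-knockdown HT-1080 cells in 5% FBS RPMI. %Activity scaled between DMSO wells and cell-free media wells, with curves fitted and assigned curve classes.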
SW480 rereplic: induces DNA re-replication in SW480 colon adenocarcinoma cells; Potency, µM (highest dose often 46.1 µM), hits mostly activators; SW480 DNA re-replication, Hoechst DNA content imaging, 48 h; actives 1.8% (n = 340,000); note: nearly all actives have a fitted effect of over 55% in size
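SW480 cells exposed to compounds for 48 hr at 37 C, 5% CO2, then Hoechst-stained 40 min. Nuclear DNA content imaged by fluorescence scanning (405 nm excitation, 500-530 nm emission); re-replication scored as increased high-intensity nuclei.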
MCF10A rereplic: DNA re-replication induction in MCF 10a cells; Potency, µM (titrated, usually from 46.1 µM), usual class: activators; AID 624296; MCF 10A DNA re-replication, Hoechst nuclear intensity, 48 h; actives 2.9% (n = 350,000); note: nearly all actives have a fitted effect of over 50% in size
A number is an active result; – = inactive; ? = inconclusive; · = no result given; [ ] = dose if it differs, or a comment. Hits are enriched below; roughly 8% of the tested compounds scored in any of these assays. Calls come from the whole dose curve; as a rule, active = well fitted curve in the direction sought with a large enough effect; inconclusive = small, poorly fitted or top-dose-only effect, or another doubt; inactive = no such curve, though single readings can be large; an effect the other way counts as inactive or inconclusive.

SMILES	HT1080-NT tox	KB-V1 MDR tox	KB-3-1 tox	HT1080 IDH1KD tx	SW480 rereplic	MCF10A rereplic
CCc1cc(=O)oc2cc(C)c(CN3CCCC(C)C3)c(O)c12 (stereo not drawn)	–[9.24 µM]	?	–	–	–	23µM
Cc1cc(O)ccc1N/C=C(\C#N)c1nc2ccccc2o1	–	–	–	–	?	18µM
Cn1cccc1/C=C1\SC(=Nc2ccccc2)NC1=O	?	2.59µM	2.31µM	5.17µM	?	?
COc1ccc(S(=O)(=O)NCC2CCCN(Cc3ccccc3Cl)C2)cc1 (stereo not drawn)	–	–	–	–	–	23.1µM
Cc1cccc(CCNC(=O)c2cc3c(s2)-c2c(C)cccc2OC3)c1	·	–	–	·	·	·
C/C(=N\Nc1ccc(Cl)cc1)c1c(O)cc(C)oc1=O	?	–	–	23µM	–	?
Cc1cc(N2CCN(C(C(=O)NC3CCCC3)c3ccc(-c4ccccc4)cc3)CC2)c2ccccc2n1 (stereo not drawn)	–	20.6µM	?	–	·	·
Cc1ccc(S(=O)(=O)N(C)Cc2ccc(C(=O)NN=C3C4CC5CC(C4)CC3C5)cc2)cc1	–	–	–	–	–	–
CCCN1CCN(CCCNC(=O)c2cc3c(s2)-c2c(C)cccc2OC3)CC1	23µM	–	?	18µM	?	?
COC(C(=O)N1CCC(n2nccc2NC(=O)C2CC2)CC1)c1ccccc1 (stereo not drawn)	–	–	–	–	?	–
CCc1ccc(NC(=O)Cn2c(=O)n(Cc3ccco3)c(=O)c3cccnc32)cc1	·	–	–	·	·	·
COC1CCC2(C)C(=CCC3C4CC(O)CC4(C)CCC32)C1 (stereo not drawn)	–	18µM	–	–	–	–
COc1ccc(C2CC(c3cccs3)=NN2C(=O)CCl)cc1OC (stereo not drawn)	4.6µM	?	?	7.3µM	2.1µM	3.3µM
COc1ccc(N(CC(=O)NCc2ccc(F)cc2)S(=O)(=O)c2c(C)noc2C)cc1	–	–	–	–	–	–
CCOC(=O)c1c(C)[nH]c(C)c1S(=O)(=O)N1CCC(C(=O)Nc2ccc(OCC)cc2)CC1	·	–	–	·	·	·
O=C(CCn1c(=S)[nH]c2ccccc2c1=O)N1CCCCC1	–	–	?	–	?	–
Cc1cccc(N(CC(=O)Nc2ccccc2-c2ccccc2)S(=O)(=O)c2ccccc2)c1C	–	21µM	?	–	·	–
O=C1Nc2ccc(Br)cc2/C1=C/C1CC=CCC1 (stereo not drawn)	?	–	?	21µM	?	?
Fc1ccc(Nc2nc(Nc3ccc(F)cc3)nc(N3CCOCC3)n2)cc1	·	–	–	·	·	·
Cc1cccc(Cn2nnc(C(=O)Nc3cc(C)ccc3C)c2N)c1	·	?	–	·	·	·
O=C1SC(Nc2ccccc2)C(=O)N1c1ccccc1 (stereo not drawn)	–	·	·	–	·	·
CCCCNc1nc(NCc2ccccc2)nc2ccccc12	?	?	?	16µM	·	·
Cc1ccc(S(=O)(=O)NCC(=O)N(c2ccccc2)C(C(=O)NCc2ccccc2)c2ccco2)cc1 (stereo not drawn)	–	2.3µM	–	–	–	–
Cn1cc(CN2CCCC(C(=O)c3ccc(-c4ccccc4)cc3)C2)cn1 (stereo not drawn)	?	–	–	–	–	–
COc1ccc(-c2ccc(CN3C(C)C(=O)N(Cc4cn(Cc5ccco5)nn4)CCS3(=O)=O)cc2)cc1 (stereo not drawn)	–	?	?	?	·	·
SMILES	HT1080-NT tox	KB-V1 MDR tox	KB-3-1 tox	HT1080 IDH1KD tx	SW480 rereplic	MCF10A rereplic
CCC(CC)c1nn2c(=O)cc(COc3ccc(NC(=O)c4ccccc4C)cc3)nc2s1	·	–	–	·	·	·
O=[N+]([O-])c1ccc(NN=Cc2cccc3ccccc23)cc1	–	–	–	–	1.16µM	?
COc1ccccc1NC(=O)CN1C(=O)CC(c2ccc(C)c(C)c2)=Nc2ccccc21	·	16µM	–	·	·	·
COc1ccc(NC(=O)CN2CCN(S(=O)(=O)c3ccc(Br)cc3)CC2)cc1	·	–	–	·	·	·
CCN(CC)CCNC(=O)c1c(C)[nH]c(/C=C2\C(=O)Nc3ccc(F)cc32)c1C	·	·	·	·	–	–
CC(C)(C)c1ccc(Cn2c(=O)cnc3ccccc32)cc1	9.2µM	?	?	7.31µM	?	14.6µM
CC1CCCN(S(=O)(=O)c2ccc(C(=O)Nc3nnc(-c4ccccn4)o3)cc2)C1 (stereo not drawn)	–	?	?	–	–	–
O=c1[nH][nH]c2cc([N+](=O)[O-])ccc12	4.1µM	?	?	15µM	–	?
CC1=CC(C)(C)Nc2ccc(C)cc21	–	–	–	–	–	–
Brc1cc(Br)c2ncnc(N3CCCCC3)c2c1	9.2µM	?	8.2µM	?	?	5.8µM
CCCCOC(=O)c1cc(=O)[nH]c2ccccc12	–	5.8µM	–	–	–	–
Cc1ccc(C(=O)COC(=O)CCC(=O)Nc2ccc(Oc3cc(C)ccc3C(C)C)cc2)cc1	·	–	–	·	·	·
CC1=C(C(=O)OC2CCCCCC2)C(c2ccc(Cl)cc2Cl)CC(=O)N1 (stereo not drawn)	·	–	–	·	·	·
O=C(NCCc1csc(-c2cccnc2)n1)c1cccc(C(F)(F)F)c1	·	9.2µM	?	·	·	·
CCOC(=O)c1ccccc1NC(=O)Cn1c(-c2nonc2N)nc2ccccc21	?	1.5µM	1µM	0.92µM	0.92µM	0.46µM
COc1cccc(/C=N/NC(=O)c2ccc([N+](=O)[O-])cc2Cl)c1O	?	9.2µM	–	?	?	?
Cc1cccc(C)c1Nc1nnc(SCc2nc3ccccc3s2)s1	–	16µM	–	–	–	?
COc1ccc(-n2cc(CNCCCn3ccnc3)c(-c3ccccc3Cl)n2)cc1	–	–	–	–	?	?
O=C(Cn1cnc2c(cnn2-c2ccc(F)cc2)c1=O)N1CCCc2ccccc21	–	2.9µM	?	–	–	–
COc1ccc(-c2ccc(CCC(=O)O)n2-c2ccccc2O)cc1	?	–	?	?	21µM	1.8µM
O=C1c2ccccc2NC(c2cccc(F)c2)N1Cc1ccco1 (stereo not drawn)	–	–	–	?	–	?
Fc1ccc(/C=C\c2nccc3c2[nH]c2ccccc23)cc1	?	–	–	23µM	18µM	6.5µM
CCC(=O)Oc1ccc2c(=O)c(-c3ccc4ccccc4n3)c(CC)oc2c1C	–	13µM	–	?	–	–
CCCCC[C@@H](C)N1C[C@@H](COCc2ccccc2)Oc2cc(N3CC[C@H](N(C)C)C3)ccc2S1(=O)=O	21µM	?	?	?	·	·

High-throughput results deposited in PubChem BioAssay by National Center for Advancing Translational Sciences (NCATS).
